High-throughput results from PubChem.
Only some compounds are listed: those with a hit (about 12% of all), similar ones and a draw of the others.
L3MBTL1 inh = inhibitors of human L3MBTL1; 0.66% of 230,000 active; AlphaScreen L3MBTL1–H3K9me1 peptide binding; Potency, µM (top dose mostly 57.1 µM), for inactives: at the highest dose activity, negative = inhibition, usual class: inhibitors; Q9Y468; also: % is scaled to controls: 0 for no effect and ±100 for the full control effect; nearly all actives have a fitted effect of over 60% in size
Target sequence (Q9Y468 whole entry, looked up): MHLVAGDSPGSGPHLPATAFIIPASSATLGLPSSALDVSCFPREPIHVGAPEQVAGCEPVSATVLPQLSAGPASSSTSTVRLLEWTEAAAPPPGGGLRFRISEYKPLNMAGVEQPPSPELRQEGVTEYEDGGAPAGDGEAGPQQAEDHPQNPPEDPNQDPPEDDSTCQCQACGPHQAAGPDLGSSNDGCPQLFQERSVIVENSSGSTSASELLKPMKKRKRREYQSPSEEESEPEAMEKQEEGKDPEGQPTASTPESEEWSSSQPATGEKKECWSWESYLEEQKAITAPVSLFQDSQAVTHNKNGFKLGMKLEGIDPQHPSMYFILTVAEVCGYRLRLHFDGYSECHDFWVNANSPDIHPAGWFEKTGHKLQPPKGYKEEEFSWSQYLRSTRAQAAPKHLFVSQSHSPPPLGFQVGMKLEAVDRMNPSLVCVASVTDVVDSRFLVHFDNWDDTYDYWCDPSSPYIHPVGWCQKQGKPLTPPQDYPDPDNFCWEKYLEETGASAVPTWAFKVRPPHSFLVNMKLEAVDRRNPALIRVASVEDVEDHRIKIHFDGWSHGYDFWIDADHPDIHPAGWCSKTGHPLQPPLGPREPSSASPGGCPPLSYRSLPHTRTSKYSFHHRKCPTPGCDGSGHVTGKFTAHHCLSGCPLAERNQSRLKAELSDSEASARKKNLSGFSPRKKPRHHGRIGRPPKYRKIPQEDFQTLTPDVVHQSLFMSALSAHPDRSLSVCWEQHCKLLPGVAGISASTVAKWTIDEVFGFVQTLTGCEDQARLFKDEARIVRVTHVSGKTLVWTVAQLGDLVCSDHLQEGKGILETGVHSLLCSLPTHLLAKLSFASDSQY
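Read-out is AlphaScreen signal from streptavidin donor and nickel chelate acceptor beads (10 ug/mL final each) bridging L3MBTL1 (50 nM) and biotinylated K9-monomethylated H3(1-15) peptide (75 nM), after 30 min compound exposure at room temperature.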
G9a block = inhibitors of human histone lysine methyltransferase G9a | 8.8% of 350,000 active | G9a H3K9 monomethylation, AlphaScreen, 2 h | Potency, µM (top dose mostly 102 µM), for the others: at the top dose activity, negative = inhibition, most hits filed as inhibitors | Q96KQ7; also: % is scaled to controls: 0 for no effect and ±100 for the full control effect; nearly all actives have a fitted effect of over 75% in size
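Compounds were preincubated with 20 nM G9a for 15 min, after which biotinylated H3K9 peptide (500 nM) and SAM (20 uM) started a 2 h room-temperature reaction. Monomethylated product was quantified by antibody-based AlphaScreen chemiluminescence.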
JMJD2A Tudor inh = blocks the human JMJD2A Tudor domain. O75164. AID 504339. AlphaScreen JMJD2A-Tudor / H3K4me3 peptide binding. Potency, µM (doses to about 114 µM), for inactives: at the highest dose activity change, negative = inhibition, hits mostly inhibitors. 4.4% of 390,000 active; also: % is scaled to controls: 0 for no effect and ±100 for the full control effect; nearly all actives have a fitted effect of over 50% in size
BAZ2B block = blocks human BAZ2B | 4.4% of 360,000 active | AlphaScreen BAZ2B-H3K14Ac peptide displacement | Q9UIF8 | Potency, µM (series often up to 114 µM), without a hit: at the highest dose activity change, negative = inhibition, usual class: inhibitors | AID 504333; also: % is scaled to controls: 0 for no effect and ±100 for the full control effect; nearly all actives have a fitted effect of over 60% in size
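Multi-concentration screen (max 110 uM) measuring displacement of acetylated histone H3 peptide from BAZ2B by AlphaScreen, using 50 nM protein, 50 nM peptide and 10 ug/mL streptavidin donor plus Ni-chelate acceptor beads.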
HP1b chromo inh = HP1-beta chromodomain-methylated histone interaction inhibition; P83916; AlphaScreen HP1-beta / biotin-H3K9me3 peptide binding; Potency, µM (titrated, usually from 114 µM), for the others: at the top dose activity change, negative = inhibition, actives largely listed as inhibitors; 0.56% of 390,000 active; AID 540317; also: nearly all actives have a fitted effect of over 70% in size
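HP1-beta protein (50 nM final) preincubated 30 min at room temperature with biotinylated H3(1-18)K9me3 peptide (50 nM) in PBS pH 7.4, 0.01% Tween-20, then compound added for 30 min. AlphaScreen streptavidin donor/nickel chelate acceptor beads (10 ug/mL final), 30 min dark, luminescence read.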
Sfp PPTase inh = Sfp phosphopantetheinyl transferase inhibition. 3.5% of 310,000 active. Potency, µM, for the others: largest response in the series, negative = inhibition, actives largely listed as inhibitors. Q9F4F7. Biochemical Sfp PPTase activity, qHTS;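 also: the enzyme is Sfp with the accession as filed and its product quenches rhodamine fluorescence; 0% = enzyme reaction without inhibitor and -100% = no enzyme wells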
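Reaction rates are the 30-min fluorescence difference (ex 525, em 598 nm) in wells containing 15 nM Sfp, 5 uM rhodamine-CoA and 12.5 uM BHQ-2-YbbR at pH 7.6 with 10 mM MgCl2.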
Numbers without * were called inactive; ? = inconclusive; / = no result given; [ ] = another dose, or the depositor's remark. Calls follow the shape of the dose curve; as a rule, active = well fitted curve in the direction sought with a large enough effect; inconclusive = small, poorly fitted or top-dose-only effect, or another doubt; inactive = no such curve, though single readings can be large; an effect the other way counts as inactive or inconclusive. Potency is read from the fitted curve at half-maximal effect.

SMILES	L3MBTL1 inh	G9a block	JMJD2A Tudor inh	BAZ2B block	HP1b chromo inh	Sfp PPTase inh
Cc1ccc(-c2n[nH]c(=S)n2/N=C/C=C\c2ccccc2[N+](=O)[O-])cc1	/	?	?	?	-7.4%	-24.5%
O=C(Oc1cccc2ccccc12)c1ccco1	/	?	16.4%	5.4%	58.4%	-7.0%
O=C(NCCOc1ccccc1)C1CCC(=O)N(CCCN2CCOCC2)C1 (configuration not stated)	/	/	-14.7%	/	35.5%	/
Cc1cc(C)c2sc(NNC(=O)c3ccc(S(=O)(=O)N4CCc5ccccc5C4)cc3)nc2c1	?	?	3.55µM*	5.62µM*	5.2%	9.9%
CS(=O)(=O)N1CCC2(CCN(Cc3nccs3)CC2)CC1	/	-19.2%[12.7 µM]	/	/	/	?
Cc1cc2c(c(=O)n1Cc1cccnc1)C(c1ccccc1)C(C#N)=C(N)O2 (configuration not stated)	4.6%	-4.4%[2.33 µM]	4.5%	9.7%	34.6%	-24.7%
CN(C(=O)c1nc(-c2ccccc2)n(-c2ccccc2)n1)C1CCS(=O)(=O)C1 (configuration not stated)	/	14.4%	6.7%	0.5%	30.4%	22.5%
O=C(C[C@H]1C[C@H](C(=O)N2CCOCC2)[C@@]2(CCC3CCCC3)c3[nH]c4cc(-c5ccco5)ccc4c3CCN2C1=O)NCCCn1ccnc1	-14.1%	/	56.2µM*	/	?	/
CCOC(=O)N1CCN(C2CCCN(C(=O)c3ccccc3C(F)(F)F)C2)CC1 (configuration not stated)	/	70.8µM*	-9.7%	-27.0%	35.2%	8.8%
COc1ccc(-n2nc(C(=O)NCC(=O)NCCC3=CCCCC3)c3ccccc3c2=O)cc1OC	/	50.1µM*	-12.9%	2.7%	-7.8%	5.7%
Cc1ccc(NC(=O)Cn2c(=S)[nH]c3ccccc32)cc1	/	3.55µM*	-2.4%	-0.4%	?	44.7µM*
COc1cc(/C=C2\S/C(=N/S(=O)(=O)c3ccccc3)NC2=O)c([N+](=O)[O-])cc1OC	8.8%	-19.7%[59 µM]	?	-29.6%	-24.2%	?
COCCn1c(C)cc(O)c(C(c2ccc(Cl)cc2)N2CCN(c3ccccc3)CC2)c1=O (configuration not stated)	/	?	-7.8%	3.8%	29.1%[57 µM]	/
CCN1CCN(C(c2ccccc2)c2sc3nc(-c4ccco4)nn3c2O)CC1 (configuration not stated)	/	-20.1%[59 µM]	-13.0%	2.4%	40.7%	/
O=C(NC(=S)Nc1ccc(N2CCOCC2)cc1)c1ccc2c(c1)OCCO2	-24.1%	10µM*	20µM*	?	-24.7%	-9.1%
COc1cc(CN2CCN(Cc3ccc(C(F)(F)F)cc3)CC2)cc(OC)c1OC	-5.3%[2.29 µM]	-1.6%[0.501 µM]	20µM*	17.8µM*	?	20µM*
COc1ccc(/C=C2/SC(=S)N(c3ccc(S(=O)(=O)Nc4nccs4)cc3)C2=O)cc1	/	-48.6%	15.8µM*	?	20µM*	-2.1%
Cc1ccc(C(=O)Nc2ccc(C(=O)OCc3cc(=O)n4c5c(sc4n3)CCCC5)cc2)cc1	/	0.8%[12.7 µM]	5.6%	-14.2%	38.9%	/
O=C1c2ccccc2N2C(=O)c3ccccc3C2N1Cc1ccco1 (configuration not stated)	-7.5%	?	-16.4%	?	14.9%	50.1µM*
O=C(CCNC(=O)c1ccc(Br)cc1)Nc1nccs1	8.6%	12.1%	0.0%	-4.4%	20.9%	23.5%
O=C1NC(=S)S/C1=C\c1ccc2ccccc2c1	/	-5.4%	?	50.1µM*	-5.2%	3.4%
COc1ccc(-c2cn(Cc3ccc(C(N)=O)cc3)c(-c3ccc(Cl)nc3)n2)cc1	-11.5%	0.7%[2.33 µM]	?	-13.2%	-10.3%	/
CC(=O)C1=C(c2ccccc2)N(C(C)=O)n2c(nnc2C2CCCCC2)S1	/	-1.2%[59 µM]	11.4%	6.1%	96.7%	/
N/C(=N\OS(=O)(=O)c1ccc2ccccc2c1)c1ccncc1	5.2%	20µM*	2.3%	1.5%	?	11.0%
C#CCOCCOCCOCCNc1nc(N2CCN(C(=O)[C@H]([C@@H](C)CC)n3cc([C@@H](N)CO)nn3)CC2)nc(N2CCN(C(=O)[C@H](Cc3ccc(O)cc3)n3cc([C@@H](N)CC(C)C)nn3)CC2)n1	?	?	56.2µM*	31.6µM*	-11.4%	5.9%
SMILES	L3MBTL1 inh	G9a block	JMJD2A Tudor inh	BAZ2B block	HP1b chromo inh	Sfp PPTase inh
C=CCNC(=O)c1scc2c1CCCC2	/	?	-17.0%	-0.6%	28.2%	3.0%
CCCCN(C(=O)C(C)Oc1ccc(Cl)cc1)c1c(N)n(CCCC)c(=O)[nH]c1=O (configuration not stated)	6.6%	50.1µM*	3.6%	10.6%	9.8%	/
CNC(C)C#Cc1c(-c2cc(OC)c(OC)c(OC)c2)noc1C (configuration not stated)	-9.4%	31.6µM*	?	?	6.0%	3.6%
O=S(=O)(NC1=NCCCCC1)c1ccccc1Cl	8.3%	4.7%	-2.7%	2.1%	44.3%	13.9%
OCCCNCc1ccc(N(c2ccccc2)c2ccccc2)cc1	/	12.6µM*	39.8µM*	56.2µM*	70.8µM*	-11.4%
N#CC/C(N)=N/Nc1nc2ccccc2nc1Cc1ccccc1	/	50.1µM*	?	-16.3%	-5.1%[57 µM]	-9.3%
CN1CCc2c(sc(NC(=O)c3ccc(S(=O)(=O)N4CCOCC4)cc3)c2C(N)=O)C1	-0.8%	39.8µM*	-27.2%	1.3%	20.2%	20.3%
N/C(=N\OS(=O)(=O)c1ccccc1)c1ccncc1	5.6%	-5.2%[0.501 µM]	-5.8%	?	-21.7%	5.0%
CC(C)ON([C@@H](C(=O)NO)C(C)C)S(=O)(=O)c1ccc(-c2ccccc2)cc1	/	0.0%[59 µM]	/	/	/	/
CCOc1ccc(CN(C)CC(=O)Nc2ccc3c(c2)CCC3)cc1OC	-5.5%	-0.3%	-16.9%[57.1 µM]	-17.2%	8.3%	8.2%
Cc1ccc(-c2[nH]ncc2CNCc2ccc(CN(C)C)cc2)cc1	/	/	-9.9%	/	33.9%	/
Fc1cccc(Cl)c1/C=C/c1cnc2ccccc2n1	/	50.1µM*	20.0%	5.3%	28.1%	-14.0%
CC(C)Sc1ncc(Cl)c(C(=O)N(Cc2ccc(N(C)C)cc2)C2CCS(=O)(=O)C2)n1 (configuration not stated)	/	?	56.2µM*	44.7µM*	?	/
Cc1ccc(C)c(NC(=O)CSc2ccc(-c3ccco3)nn2)c1	-0.8%	-13.8%[59 µM]	-7.0%	-24.8%	31.8%	14.1µM*
CC1CCC(N2CCN(C(=O)c3ccccc3F)CC2)CC1 (configuration not stated)	-5.6%	15.8µM*	28.2µM*	79.4µM*	?	-13.0%
c1ccc2cc(N3CCCCC3)ccc2c1	/	/	-30.3%	/	27.9%[57 µM]	/
CCc1ccc(N2CC(C(=O)N/N=C/c3ccccc3)CC2=O)cc1 (configuration not stated)	/	/	?	/	-6.2%	/
CCCS(=O)(=O)c1nc(S(=O)(=O)c2ccc(C)cc2)c(NCc2ccco2)s1	-10.2%	39.8µM*	-17.9%	-4.0%	18.0%	-5.6%
CCOc1ccccc1CN1CCc2nc(N3CCN(C)CC3)ncc2C1	/	-2.6%[12.7 µM]	-22.2%	79.4µM*	54.8%	/
